Source: PubChem BioAssay (EPA / NIEHS)
Several values for one entry are separate records, joined by “and”; a condition that tells them apart may be missing. Identical values can stand only once. Inconclusive results are not listed. Some compounds were tested as several samples or in several runs, with calls that do not always agree. Activity calls are given as the source filed them. The calls were made as follows, unless noted: active = hit-call score of the fitted dose curve at least 0.9, where 1 is the maximum; inactive = score below 0.9.

Key:
[1] = biological target: Retinoic acid receptor RXR-alpha (Homo sapiens) (UniProt P19793); assay: ATG_RXRa_TRANS: Attagene TRANS-FACTORIAL HepG2 Assay for human Retinoid X Receptor alpha (RXRa) (AID 2283012; active = hit-call score of the fitted dose curve at least 0.9, where 1 is the maximum)
Retinoic acid receptor RXR-alpha (Homo sapiens), sequence (P19793 whole entry, looked up, the tested form may be a part): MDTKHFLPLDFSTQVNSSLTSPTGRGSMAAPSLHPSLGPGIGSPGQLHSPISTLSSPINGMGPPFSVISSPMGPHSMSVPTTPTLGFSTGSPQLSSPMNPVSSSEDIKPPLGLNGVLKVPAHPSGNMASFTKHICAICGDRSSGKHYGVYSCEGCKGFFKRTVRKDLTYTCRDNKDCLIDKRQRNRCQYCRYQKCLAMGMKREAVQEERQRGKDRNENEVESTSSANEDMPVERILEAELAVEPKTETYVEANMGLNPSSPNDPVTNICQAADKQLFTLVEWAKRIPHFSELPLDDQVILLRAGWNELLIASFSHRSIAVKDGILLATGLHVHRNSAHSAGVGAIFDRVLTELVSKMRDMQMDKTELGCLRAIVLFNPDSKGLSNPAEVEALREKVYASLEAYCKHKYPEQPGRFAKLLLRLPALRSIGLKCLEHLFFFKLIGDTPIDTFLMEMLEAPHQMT
Method in brief: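 Transient transfection of human HepG2 with multiple GAL4-UAS reporter constructs; 24 h compound exposure; total RNA isolated, reverse-transcribed, PCR-amplified, 6-FAM labelled, HpaI-cut, resolved by capillary electrophoresis. Positive-direction fit versus DMSO.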

[2] = biological target: human Retinoid X Receptor beta (RXRb), RXRB (gene 6257) (UniProt P28702); assay: ATG_RXRb_TRANS: Attagene TRANS-FACTORIAL HepG2 Assay for human Retinoid X Receptor beta (RXRb) (AID 2283013; active = hit-call score of the fitted dose curve at least 0.9, where 1 is the maximum)
human Retinoid X Receptor beta (RXRb), RXRB (gene 6257), sequence (P28702 whole entry, looked up, the tested form may be a part): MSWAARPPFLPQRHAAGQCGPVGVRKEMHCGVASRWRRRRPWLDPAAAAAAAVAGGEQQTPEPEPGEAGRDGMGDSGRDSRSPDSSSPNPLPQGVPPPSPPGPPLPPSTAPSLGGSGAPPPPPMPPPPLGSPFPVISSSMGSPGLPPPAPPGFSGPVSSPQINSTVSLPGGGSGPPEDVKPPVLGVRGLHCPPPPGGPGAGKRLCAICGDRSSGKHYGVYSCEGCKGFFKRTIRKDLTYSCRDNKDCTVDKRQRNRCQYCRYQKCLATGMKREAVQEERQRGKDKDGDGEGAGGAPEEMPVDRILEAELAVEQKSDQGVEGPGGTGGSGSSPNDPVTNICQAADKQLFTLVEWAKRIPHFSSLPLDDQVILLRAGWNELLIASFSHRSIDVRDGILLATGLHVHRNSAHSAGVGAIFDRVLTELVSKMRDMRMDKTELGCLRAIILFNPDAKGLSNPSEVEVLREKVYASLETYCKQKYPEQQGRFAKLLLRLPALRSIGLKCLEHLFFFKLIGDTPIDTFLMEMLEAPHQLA
Method in brief: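 Transfect HepG2 with GAL4-UAS multi-reporter constructs (chimeric NR-Gal4, TRANS format); dose compound 24 h; isolate RNA, RT-PCR, FAM primer extension, HpaI digest; quantify by capillary electrophoresis; positive direction vs DMSO.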

[3] = read-out: E-selectin (Homo sapiens) (UniProt P16581); assay: BSK_3C_Eselectin: BioMAP Diversity Plus: 3C Assay for Eselectin Biomarker Activity (AID 2283015); details: primary human endothelial cells (HUVEC); actives raise or lower the signal
Method in brief: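 HUVEC, 3C stimulation; compound exposure 24 h; E-selectin by ELISA; gain- or loss-of-signal fitted bidirectionally vs DMSO baseline.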

[4] = read-out: Interleukin-1 alpha (IL1a), IL1A (gene 3552); assay: BSK_BE3C_IL1a: BioMAP Diversity Plus: BE3C Assay for Interleukin-1 alpha (IL1a) Biomarker Activity (AID 2283016); details: primary human bronchial epithelial cells; actives raise or lower the signal
Method in brief: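 BE3C primary human bronchial epithelium; cpd 24 h; IL-1a by ELISA; bidirectional fit vs DMSO; parallel SRB (0.1% SRB, 10% TCA fix, 560 nm) for cytotoxicity.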

[5] = read-out: Monocyte Chemoattractant Protein-1 (MCP1), CCL2 (gene 6347); assay: BSK_3C_MCP1: BioMAP Diversity Plus: 3C Assay for Monocyte Chemoattractant Protein-1 (MCP1) Biomarker Activity (AID 2283017); details: primary human endothelial cells (HUVEC); actives raise or lower the signal
Method in brief: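 HUVEC, 3C system; 24 h chemical exposure; MCP-1 by ELISA; bidirectional curve fit vs DMSO baseline.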

[6] = read-out: Monocyte Chemoattractant Protein-1 (MCP1), CCL2 (gene 6347); assay: BSK_4H_MCP1: BioMAP Diversity Plus: 4H Assay for Monocyte Chemoattractant Protein-1 (MCP1) Biomarker Activity (AID 2283018); details: primary human endothelial cells (HUVEC); actives raise or lower the signal
Method in brief: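 ELISA read-out of MCP-1 from human vascular endothelial primary cells taken at 24 hours after compound exposure. Activity was fitted in both directions relative to DMSO, which served as negative control.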

[7] = read-out: Human Leukocyte Antigen - DR isotype (HLADR), HLA-DRA (gene 3122); assay: BSK_3C_HLADR: BioMAP Diversity Plus: 3C Assay for Human Leukocyte Antigen - DR isotype (HLADR) Biomarker Activity (AID 2283019); details: primary human endothelial cells (HUVEC); actives raise or lower the signal
Method in brief: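 HUVEC, 3C stimulation, 24 h post-dose; HLA-DR by ELISA; bidirectional curve fit vs DMSO baseline; gain or loss of signal scored.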

[8] = read-out: Interleukin-8 (IL8), CXCL8 (gene 3576); assay: BSK_3C_IL8: BioMAP Diversity Plus: 3C Assay for Interleukin-8 (IL8) Biomarker Activity (AID 2283020); details: primary human endothelial cells (HUVEC); actives raise or lower the signal
Method in brief: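 ELISA read-out of IL-8 from human umbilical vein endothelium, measured 24 h after chemical dosing. Activity is expressed relative to DMSO negative control, with both increases and decreases fitted.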

[9] = read-out: Monokine induced gamma interferon (MIG), CXCL9 (gene 4283); assay: BSK_3C_MIG: BioMAP Diversity Plus: 3C Assay for Monokine induced gamma interferon (MIG) Biomarker Activity (AID 2283021); details: primary human endothelial cells (HUVEC); actives raise or lower the signal;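 as to AC50: MIG protein level measured by immunoassay in the treated endothelial cultures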
Method in brief: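 Read-out is ELISA detection of MIG on human umbilical vein endothelial cells, taken 24 h after dosing. Gain or loss of signal was scored relative to DMSO controls using bidirectional curve fitting.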

[10] = biological target: human Vitamin D Receptor (VDR), VDR (gene 7421) (UniProt P11473); assay: ATG_VDR_TRANS: Attagene TRANS-FACTORIAL HepG2 Assay for human Vitamin D Receptor (VDR) (AID 2283022; active = hit-call score of the fitted dose curve at least 0.9, where 1 is the maximum)
human Vitamin D Receptor (VDR), VDR (gene 7421), sequence (P11473 whole entry, looked up, the tested form may be a part): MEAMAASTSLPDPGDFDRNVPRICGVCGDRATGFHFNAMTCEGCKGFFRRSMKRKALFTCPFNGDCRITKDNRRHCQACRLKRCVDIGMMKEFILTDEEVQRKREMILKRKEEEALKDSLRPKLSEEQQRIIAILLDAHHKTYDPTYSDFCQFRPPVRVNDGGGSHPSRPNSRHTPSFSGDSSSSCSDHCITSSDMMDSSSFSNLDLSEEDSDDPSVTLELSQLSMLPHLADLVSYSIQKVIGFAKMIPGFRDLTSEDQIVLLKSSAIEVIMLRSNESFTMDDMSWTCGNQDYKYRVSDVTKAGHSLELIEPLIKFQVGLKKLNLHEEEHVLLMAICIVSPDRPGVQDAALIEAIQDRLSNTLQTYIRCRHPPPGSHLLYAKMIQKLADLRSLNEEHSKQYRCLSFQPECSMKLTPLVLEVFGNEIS
Method in brief: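 RT-PCR/capillary electrophoresis read-out of reporter mRNA induction in transiently transfected HepG2; 24 h dosing; chimeric NR-Gal4 (TRANS format); gain-of-signal fit against DMSO baseline.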

[11] = BSK_3C_SRB: Viability Assessment in the BioMAP Diversity Plus: 3C Assay (AID 2283023); details: primary human endothelial cells (HUVEC);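 also: fitted both ways against DMSO so a hit may be signal rise or drop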
Method in brief: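 HUVEC, 24 h post-dose; 10% TCA fix, 0.1% SRB stain, A560 nm. Bidirectional curve fit vs DMSO negative control.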

[12] = read-out: Matrix Metallopeptidase 1 (MMP1), MMP1 (gene 4312); assay: BSK_BE3C_MMP1: BioMAP Diversity Plus: BE3C Assay for Matrix Metallopeptidase 1 (MMP1) Biomarker Activity (AID 2283024); details: primary human bronchial epithelial cells; actives raise or lower the signal
Method in brief: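 Human bronchial epithelial cells (BE3C system) exposed to compound for 24 h; MMP1 then quantified by ELISA. Activity was fitted in both directions relative to DMSO.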

[13] = BSK_3C_Vis: BioMAP Diversity Plus: 3C Assay for Morphology Visualization (AID 2283025); details: primary human endothelial cells (HUVEC);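 also: fitted both ways so gain or loss versus DMSO counts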;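 as to AC50: light microscopy image of cell morphology used as background control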
Method in brief: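 Chemicals were added to primary human umbilical vein endothelium, cells were incubated 24 h, and morphology was then visualized by light microscopy. Gain or loss of signal was fitted bidirectionally relative to DMSO.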

[14] = read-out: Pselectin, SELP (gene 6403); assay: BSK_4H_Pselectin: BioMAP Diversity Plus: 4H Assay for Pselectin Biomarker Activity (AID 2283026); details: primary human endothelial cells (HUVEC); actives raise or lower the signal
Method in brief: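 ELISA read-out of P-selectin on human umbilical vein endothelium after 24 h of dosing. Values derive from bidirectional fitting relative to DMSO. Parallel SRB protein staining flagged overt cytotoxicity.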

[15] = BSK_4H_SRB: Viability Assessment in the BioMAP Diversity Plus: 4H Assay (AID 2283027); details: primary human endothelial cells (HUVEC);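 also: cells exposed to compound for 24 h before staining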
Method in brief: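 Absorbance at 560 nm of SRB-stained total protein served as the viability read-out in confluent primary human umbilical vein endothelium 24 h after chemical treatment. Curves were fitted bidirectionally against DMSO as negative control.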

[16] = BSK_BE3C_SRB: Viability Assessment in the BioMAP Diversity Plus: BE3C Assay (AID 2283028); details: primary human bronchial epithelial cells
Method in brief: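 Primary human bronchial epithelium; chemical dosing, 24 h; 10% TCA fix, 0.1% SRB stain, A560; bidirectional fit vs DMSO baseline.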

[17] = read-out: Thrombomodulin, THBD (gene 7056); assay: BSK_3C_Thrombomodulin: BioMAP Diversity Plus: 3C Assay for Thrombomodulin Biomarker Activity (AID 2283029); details: primary human endothelial cells (HUVEC); actives raise or lower the signal
Method in brief: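 Read-out is ELISA of thrombomodulin on human umbilical vein endothelium 24 h after chemical dosing. Gain or loss of signal is scored relative to DMSO. Overt cytotoxicity is checked in parallel cultures by sulforhodamine B staining.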

[18] = read-out: Urokinase-type plasminogen activator receptor (uPAR), PLAUR (gene 5329); assay: BSK_4H_uPAR: BioMAP Diversity Plus: 4H Assay for Urokinase-type plasminogen activator receptor (uPAR) Biomarker Activity (AID 2283030); details: primary human endothelial cells (HUVEC); actives raise or lower the signal
Method in brief: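 HUVEC, 24 h post-dose; uPAR by ELISA; bidirectional fit vs DMSO baseline.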

[19] = read-out: Vascular endothelial growth factor receptor 2 (Homo sapiens) (UniProt P35968); assay: BSK_4H_VEGFRII: BioMAP Diversity Plus: 4H Assay for Vascular endothelial growth factor receptor 2 (VEGFR2) Biomarker Activity (AID 2283031); details: primary human endothelial cells (HUVEC); actives raise or lower the signal
Method in brief: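 HUVEC (human primary), 4H system; 24 h post-dose; VEGFRII by ELISA; bidirectional curve fit vs DMSO baseline; gain or loss of signal scored.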

[20] = biological target: human Thyroid Receptor alpha (THRa1), THRA (gene 7067) (UniProt P10827); assay: ATG_THRa1_TRANS: Attagene TRANS-FACTORIAL HepG2 Assay for human Thyroid Receptor alpha (THRa1) (AID 2283014; active = hit-call score of the fitted dose curve at least 0.9, where 1 is the maximum)
human Thyroid Receptor alpha (THRa1), THRA (gene 7067), sequence (P10827 whole entry, looked up, the tested form may be a part): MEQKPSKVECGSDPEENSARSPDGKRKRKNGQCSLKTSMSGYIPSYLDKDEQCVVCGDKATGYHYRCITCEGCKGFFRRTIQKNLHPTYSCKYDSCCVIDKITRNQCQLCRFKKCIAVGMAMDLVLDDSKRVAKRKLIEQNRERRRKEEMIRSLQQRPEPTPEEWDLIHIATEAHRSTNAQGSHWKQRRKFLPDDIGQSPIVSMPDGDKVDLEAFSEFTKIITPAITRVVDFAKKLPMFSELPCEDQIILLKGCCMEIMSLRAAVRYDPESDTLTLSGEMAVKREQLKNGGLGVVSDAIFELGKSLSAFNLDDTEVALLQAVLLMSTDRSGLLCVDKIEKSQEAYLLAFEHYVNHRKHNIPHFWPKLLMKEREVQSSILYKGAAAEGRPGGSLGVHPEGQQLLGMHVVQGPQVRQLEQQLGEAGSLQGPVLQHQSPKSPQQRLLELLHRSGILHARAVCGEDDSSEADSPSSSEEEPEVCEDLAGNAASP
Method in brief: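 Transient HepG2 transfection, NR-Gal4 chimera driving GAL4-UAS reporters; 24 h compound exposure; total RNA, oligo(dT) RT, PCR, fluorescent primer extension, capillary electrophoresis. Upward direction vs DMSO control.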

Measured: AC50

E-selectin (Homo sapiens), sequence (P16581 whole entry, looked up): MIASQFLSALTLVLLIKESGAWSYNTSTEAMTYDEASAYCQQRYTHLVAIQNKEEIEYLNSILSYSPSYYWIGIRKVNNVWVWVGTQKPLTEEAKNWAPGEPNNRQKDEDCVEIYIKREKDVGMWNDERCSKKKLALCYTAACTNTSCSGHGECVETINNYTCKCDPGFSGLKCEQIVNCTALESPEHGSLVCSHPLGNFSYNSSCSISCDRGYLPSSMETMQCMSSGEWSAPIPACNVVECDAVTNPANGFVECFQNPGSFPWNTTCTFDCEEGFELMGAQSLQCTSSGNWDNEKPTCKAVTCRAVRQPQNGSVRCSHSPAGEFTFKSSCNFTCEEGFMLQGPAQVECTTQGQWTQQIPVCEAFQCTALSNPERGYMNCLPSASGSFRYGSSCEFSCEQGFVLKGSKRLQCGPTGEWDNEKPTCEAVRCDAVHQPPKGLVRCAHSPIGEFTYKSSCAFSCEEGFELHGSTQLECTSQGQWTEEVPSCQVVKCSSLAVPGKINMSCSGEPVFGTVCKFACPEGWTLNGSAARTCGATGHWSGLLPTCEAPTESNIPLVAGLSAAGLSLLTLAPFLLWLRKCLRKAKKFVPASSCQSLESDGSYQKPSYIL

CCCCC(CC)CO (configuration not stated)
not listed: [20]
inactive: all other assays above

CCCCCCC(C=O)=Cc1ccccc1
active: [2] 65.6 µM and 39.1 µM | [3] 37.7 µM | [5] 35 µM | [7] 36.7 µM | [8] 30.1 µM | [9] 36.3 µM | [11] 31 µM | [13] 37.5 µM | [14] 31.1 µM
inactive: [1] | [4] | [6] | [10] | [12] | [16] | [17] | [18] | [19]

CCCCCCCCCC[N+](C)(C)[O-]
not listed: [15] | [20]
inactive: all other assays above

CC(=O)O[C@]1(C(C)=O)CC[C@H]2[C@@H]3C=C(Cl)C4=CC(=O)[C@@H]5C[C@@H]5[C@]4(C)[C@H]3CC[C@@]21C
inactive: [1] | [2] | [20] | [3] | [5] | [6] | [8] | [9] | [10] | [13] | [14] | [15] | [16] | [17] | [19]
active: [4] 32.8 µM | [7] 33.4 µM | [10] 148 µM | [11] 29.8 µM | [12] 4.91 µM | [18] 14.7 µM

O=NO
not listed: [15] | [20]
inactive: all other assays above

C=CCCCCCCCCCCCC
active: [2] 59.1 µM
not listed: [20]
inactive: all other assays above

Cc1cc(SC2=C(O)C[C@@](CCc3ccc(N)cc3)(C(C)C)OC2=O)c(C(C)(C)C)cc1CO
not listed: [20]
inactive: all other assays above
